Pf Dd2 inh: inhibitors of Plasmodium falciparum Dd2 growth. Potency, µM (doses to about 28.9 µM), without a hit: at the top dose activity, negative = inhibition, hits mostly inhibitors. P. falciparum Dd2 growth, SYBR Green, 72 h. AID 1347417. 120,000 compounds, 4.3% hits; active means well fitted inhibition curve with a large enough effect;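 further: plate controls were DMSO vehicle for no effect and reference drug for full effect; nearly all actives have a fitted effect of over 65% in size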
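Readout: SYBR Green fluorescence, 485 nm excitation, 535 nm emission, after ~16 h lysis at 37C. Before that, Dd2-infected red cells (2.5% hematocrit) grew 72 h with compound, 29 uM top final concentration.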
* = called active by the depositor; i = inactive; [ ] = dose if it differs, or a comment. The entries come from a sample that favours hits as a whole. Potency means the concentration at half of the fitted maximal effect.

SMILES | Pf Dd2 inh
COCc1noc(CC2CCOC3(CCN(C(=O)NCc4ccc(OC)cc4)CC3)C2)n1 (stereo not drawn) | -8.9%
CC(C)(C)C(=O)N[C@H]1C[C@@H](Cc2cc(COc3ccccc3)on2)C1(C)C | -6.7%[44.1 µM]
COc1cccc2sc(N(Cc3cccnc3)C(=O)c3ccc(S(=O)(=O)N(C)C)cc3)nc12 | -20.9%
COc1ccc(C(=O)N2CCCC3(C2)C(=NC2CCCCC2)NC(=O)N3c2cc(F)cc(F)c2)cc1 (stereo not drawn) | -9.8%
CC(C)(C)C1CCc2c(sc(NC(=O)C3c4ccccc4Oc4ccccc43)c2C(N)=O)C1 (stereo not drawn) | 12.6µM*
COCCN1C(=O)c2ccccc2C(C(=O)Nc2nc3ccccc3s2)C12CCCC2 (stereo not drawn) | 6.31µM*
Cc1ccc(CNC(=O)C2CCN(C(=O)c3ncn4c3COC(c3ccccc3)C4)CC2)cc1 (stereo not drawn) | -16.8%
COc1ccc(Cl)cc1NC(=O)CSc1nc2c([nH]c3ccccc32)c(=O)n1-c1ccccc1 | 4.47µM*
CCCCc1cc(C[C@@H]2C[C@H](NC(=O)C(C)(C)C)C2(C)C)no1 | i
COc1ccc(CC(=O)N2CC[C@H]3CC(=O)N(C4CC4)CC[C@H]3C2)cc1 | i
NC(=O)[C@@H]1C[C@H](Oc2cccnc2)CN1C(=O)CC1CCCCC1 | 5.6%
Cc1ccc(C)c(Cn2c3ccccc3c3cnn(CC(=O)NC(C)c4ccccc4)c(=O)c32)c1 (stereo not drawn) | 26.8%
CCN(C(=O)c1cc2c(Cl)nc3ccccc3c2s1)c1cccc(Cl)c1 | 10µM*
CC(=O)N1CCc2nn(CC(=O)Nc3ccc(C(F)(F)F)cc3)c(=O)cc2C1 | i
CCOc1ccc(-c2cc3nc(C4CCN(C(=O)OC(C)(C)C)CC4)c(C(=O)Nc4c(C)cccc4C)cn3n2)cc1 | 2.51µM*
O=C(NC1CC1)c1ccccc1OC1CN(Cc2ccc(F)c(F)c2)C1 | i
COc1ccc(N2C(=O)CSC23CCN(C(=O)CC(C)C)CC3)cc1 | -20.8%
c1ccc(Nc2cc3c(cn2)NCCN(Cc2ccccn2)C3)cc1 | -10.1%[44.1 µM]
Cn1c(C(=O)NCc2cccnc2)cc2c1CCN(Cc1ccccc1)C2 | i
CC(C)c1nnc(C2CN(C(=O)CCC3CCCCC3)CC23CCOCC3)o1 (stereo not drawn) | -23.1%
CCCCC(=O)Nc1c(C(=O)N2CCN(c3ccccc3F)CC2)oc2ccccc12 | 11.2µM*
CC1CCCN(Cc2nc3c(c(=O)n(C)c(=O)n3C)n2Cc2ccc(Cl)cc2)C1 (stereo not drawn) | 22.1%
Cc1noc(C)c1S(=O)(=O)N1CCC2(CC1)NCCc1c2[nH]c2ccccc12 | 5.01µM*
O=C(CCC1CCCC1)N1CCC(Cc2nc(C3CCOCC3)no2)CC1 | i
OC(c1ccc2c(c1)CCO2)c1nc(Nc2cccc(C(F)(F)F)c2)n[nH]1 (stereo not drawn) | i
SMILES | Pf Dd2 inh
CCn1nc(C)cc1C(=O)N1CCOC[C@H](Oc2ccc(OC)cc2)C1 | i
CC(C)C12CN3CC(C(C)C)(CN(C1)C3c1ccc(Cl)cc1)C2=O (stereo not drawn) | -12.9%
CCN1c2cc(C(=O)NCc3ccccc3C)ccc2C(=O)N2CCCCCC21 (stereo not drawn) | 6.31µM*
CC(C)c1nc2c(c(-c3ccc(Cl)cc3)n1)CCN([S+](=O)([O-])c1ccccc1)CC2 | 11.2µM*
CCOC(=O)N1CCN(C(=O)c2ccc3c(c2)N(Cc2cccc(Cl)c2)C(=O)c2ccccc2S3=O)CC1 (stereo not drawn) | -10.8%
Cc1ccc(C2=NC3(CCN(C(=O)Cc4ccc(F)cc4)CC3)ON2)cc1 | -12.9%
O[C@@H]1C[C@@H](c2nc(-c3cccnc3)no2)N(CC2CC2)C1 | -6.6%[44.1 µM]
CCC1Oc2ccc(NC(=O)c3ccccc3F)cc2CN(Cc2ccc3c(c2)OCO3)C1=O (stereo not drawn) | i
O=C(Cn1c(=O)n(Cc2nc(-c3ccccc3)no2)c(=O)c2cc3c(cc21)OCO3)Nc1ccc(Cl)cc1 | 10µM*
Cc1ccccc1NC(=O)Nc1ccc2nc(N3CCN(C)CC3)cc(C)c2c1 | 2µM*
Cc1ccc(NC(=O)NCC2CCOCC2)c(Cl)c1 | 3.7%
COc1cccc(N2C(=O)NC(=NC3CCCC3)C23CCCN(CCC(C)C)C3)c1 (stereo not drawn) | 12.6µM*
COc1ccc(C(=O)c2cn(CC(=O)Nc3cc(OC)cc(OC)c3)c3ccc(OC)cc3c2=O)cc1 | -1.6%
O=C(NCCc1csc(-c2ccncc2)n1)C1CNCCO1 (stereo not drawn) | -5.4%
CNC(=O)[C@@H](C1CC1)N1CCC[C@H]1C(=O)NCC(C)C | 9.4%[44.1 µM]
COCCNC(=O)[C@@H]1CCC[C@@H](NC(=O)c2cncnc2)CN(C)C(=O)C1 | 16.8%[44.1 µM]
CN1CC(=O)N(C2CCCC2)Cc2c(NC3CC3)ncnc21 | -7.5%
O=Cc1ccc(Oc2ncnc3ccccc23)cc1 | -4.6%[44.1 µM]
O=C(c1ccco1)N1CCC(c2n[nH]c(=O)n2Cc2ccc(F)cc2)CC1 | -19.4%
CN(C)c1nc(-c2ccncc2)nc2c1CCN(C(=O)c1ccc(O)cc1)C2 | -2.3%
O=C1NC(=NC2CCCC2)C2(CCN(Cc3ccccc3)C2)N1c1cccnc1 (stereo not drawn) | -3.1%
COc1ccc(-c2nnc(SCC(=O)N3CCC(C)CC3)o2)cc1 | -12.7%
O=C1NCC(c2ccc(Cl)cc2)Cc2[nH]c(-c3ccc(O)cc3)nc21 (stereo not drawn) | -25.2%
CCn1cc(CN2C[C@@H]3C(=O)N(Cc4ccc5c(c4)OCO5)C(=O)[C@@H]3C2)cn1 | 72.6%
COCC(=O)Nc1cc(C(=O)N2CCN(C(C)=O)CC2)c2c(c1)ncn2Cc1ccc(F)cc1 | -2.5%
SMILES | Pf Dd2 inh
O=C1Cc2c(-c3ccccc3Cl)n[nH]c2CN1Cc1ccccc1 | 7.1%[44.1 µM]
COc1ccc(-c2nc3c(c(=O)[nH]2)CCN(C(=O)c2ccccc2)C3)cc1 | i
O=C(O)CCCC(=O)N1Cc2ccccc2CC2(CCCCN2CCc2ccccc2)C1 (stereo not drawn) | -20.1%
Cc1ccc(-c2ccc3nnc(CNC(=O)c4ccccc4C)n3n2)cc1C | 2.4%
CNC(=O)c1cc(-c2ccc(OC)nc2)cc2c1OCCN2Cc1cccnc1 | i
COc1ccc(N2CCN(C(=O)c3ccc4c(c3)N(Cc3cccc(Cl)c3)C(=O)c3ccccc3S4(=O)=O)CC2)cc1 | -4.9%
COc1ccc(C(=O)N2CCN(CC3CC3)[C@@H]3CS(=O)(=O)C[C@@H]32)c(C)c1 | 8.5%
CCN(CC)c1cc2c(cc1F)c(=O)c(S(=O)(=O)c1ccc(OC)cc1)cn2Cc1ccccc1 | 12.6µM*
CC(=O)N1CCc2c(sc(NC(=O)CSc3ccc(F)cc3)c2-c2nc3ccccc3s2)C1 | i
CCOC(=O)c1cnc2c(ccc3ccccc32)c1Nc1ccc(OC)cc1OC | 0.4%
O=C(OCC1CCCO1)c1ccc2c(c1)N(Cc1cccc(F)c1)C(=O)c1ccccc1S2(=O)=O (stereo not drawn) | 3.4%
CNC(=O)C1(N2CCC[C@H]2C(=O)NC2CCOCC2)CCOCC1 | 0.3%[44.1 µM]
Cc1ccccc1CNC(=O)c1ccc(Cn2c(SCc3ccccc3)nc3cccnc32)cc1 | 11.2µM*
CN(C)c1cccc(C(=O)Nc2nc3ccc(S(=O)(=O)N4CCCC4)cc3s2)c1 | 12.6µM*
NC1(C(=O)N2CCC(c3nnc(Cn4ccnc4)n3C3CC3)CC2)CC1 | 8.6%
COc1cccc(CNC(=O)C(C)(C)C2CCOCC2)c1OC | 6.1%
